According to PubChem BioAssay AID2147 (National Center for Advancing Translational Sciences (NCATS), 2009):
Hit rate of the full screen: of about 230,000 compounds, about 3,600 (1.6%) were called active. Inconclusive results (about 15%) are left out. The call rests on the fitted dose curve; in most records, active means well fitted inhibition curve with a large enough effect (not every such curve was filed as active); inconclusive means small, poorly fitted or top-dose-only effect, or another doubt; inactive means no such curve, though single readings can be large or run the other way. Many of the other results were omitted from the sample, so actives are more common in it than they were.

biological target: Lysine-specific demethylase 4E (Homo sapiens) (UniProt B2RXH2); test: qHTS Assay for Inhibitors of Human Jumonji Domain Containing 2E (JMJD2E); details: JMJD2E catalytic domain, FDH-coupled NADH fluorescence (FDH is formaldehyde dehydrogenase); series mostly up to 57.1 µM; activity change, negative = inhibition: at the top concentration
Sequence (B2RXH2 1-337 limits assumed): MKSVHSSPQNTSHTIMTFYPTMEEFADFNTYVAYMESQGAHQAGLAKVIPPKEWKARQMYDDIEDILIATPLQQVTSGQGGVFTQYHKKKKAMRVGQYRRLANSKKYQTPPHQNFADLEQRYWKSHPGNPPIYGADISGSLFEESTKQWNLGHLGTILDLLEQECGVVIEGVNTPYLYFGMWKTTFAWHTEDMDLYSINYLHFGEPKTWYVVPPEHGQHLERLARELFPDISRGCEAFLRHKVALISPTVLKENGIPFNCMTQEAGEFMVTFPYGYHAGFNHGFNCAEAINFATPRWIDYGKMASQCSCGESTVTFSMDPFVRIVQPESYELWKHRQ
Description: Assay Provider: Structural Genomics Consortium [SGC] Screening Center PI: Austin, C.P. Screening Center: NIH Chemical Genomics Center [NCGC] The fine interplay among methylation states of several lysine residues on the tails of histone proteins is a major determinant of the transcriptional state of the associated DNA coding regions and is commonly referred to as the histone code. Histone lysine demethylases catalyze the removal of methyl groups from methylated lysine sidechains on histones H3 and H4, thus antagonizing the reactions catalyzed by histone lysine methyltransferases. […] In search for novel inhibitors of JMJD2E demethylase, a member of the largest set of histone demethylases belonging to the Fe(II) and 2-oxoglutarate oxygenase (2OG) superfamily, we performed a quantitative high-throughput screen (Inglese 2006) by using an assay which utilizes a trimethylated peptide substrate corresponding to a fragment of histone H3 (sequence ARKme3STGGK) with detection of the formaldehyde co-product in real time by a formaldehyde dehydrogenase (FDH) coupled reaction. FDH catalyzes oxidation of formaldehyde to formic acid with the concomitant reduction of the non-fluorescent beta-nicotinamide adenine dinucleotide hydrate (NAD+) cofactor to the fluorescent NADH co-product. References: Inglese, J., Auld, D., Jadhav, A., Johnson, R., Simeonov, A., Yasgar, A., Zheng, W. and Austin, C. Proc Natl Acad Sci USA 2006, 103, 11473-11478. N. R. Rose, S. S. Ng, J. Mecinovic, B. M. Lienard, S. H. Bello, Z. Sun, M. A. McDonough, U. Oppermann and C. J. Schofield, J Med Chem, 2008, 51, 7053-7056. Sakurai, M., Rose, N., Schultz, L., Quinn, A., Jadhav, A., Ng, S., Oppermann, U., Schofield, C.J. and Simeonov, A. Mol BioSystems 2009, in press. S. Michael, D. Auld, C. Klumpp, A. Jadhav, W. Zheng, N. Thorne, C. Austin, J. Inglese and A. Simeonov, Assay Drug Dev Technol, 2008, 6, 637-657.
Reagents and Controls: Ferrous ammonium sulfate, (+)-sodium L-ascorbate, beta-nicotinamide adenine dinucleotide hydrate (NAD+), Tween-20, formaldehyde dehydrogenase from P. putida (FDH), and disodium 2-oxoglutarate were from Sigma (St. Louis, MO). Black solid-bottom 384-well or 1,536-well assay plates were from Greiner Bio-One (Monroe, NC). Enzyme was supplied by Prof. Udo Oppermann, SGC-Oxford. The catalytic domain of human JMJD2E (residues 1-337) was produced as an N-terminally His6-tagged protein in E. coli, and purified by Ni-affinity chromatography and size-exclusion chromatography, and stored in HEPES 50 mM/ NaCl 500 mM pH 7.5, as reported in Rose 2008. The trimethylated histone peptide substrate ARK(me3)STGGK was synthesized and HPLC-purified by the Tufts University Core Facility (Boston, MA). Substrate solution (Sakurai 2009) contained 50 uM ARK(me3)STGGK, 0.00025 U/uL FDH, 50 uM 2-oxoglutarate, 250 uM NAD+, 1 mM ascorbate, and 10 uM ferrous ammonium sulfate. Controls and plate map: Buffer (150 mM HEPES pH 7.5 containing 0.01% Tween-20) in columns 3 and 4 as negative control (no enzyme) and 100 nM JMJD2E final concentration in columns 1,2, and 5-48. Assay Steps: Enzyme and buffer solutions (3 uL) were dispensed into a 1,536-well Greiner black solid-bottom assay plate. The library compounds (23 nL) were transferred using a Kalypsys pintool equipped with 1,536-pin array. The plate was incubated at room temperature (15 min), and then a 1 uL aliquot of substrate solution was added to initiate the reaction. The plate was transferred to ViewLux imager where an initial reading using standard UV optics (Ex 340 nm, Em 450 nm) was obtained. The plate was then removed from the reader, incubated for 30 minutes at room temperature, and returned to the reader for a second fluorescence reading. A fully automated robotic screening system (Kalypsys Inc, San diego, CA) was used to perform the above steps as described previously (Michael 2008). […]
Further: nearly all actives have a fitted effect of over 50% in size.
Potency means the concentration at half of the fitted maximal effect.
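Wherever activity change, negative = inhibition is given: 0% = wells with enzyme and -100% = buffer wells without enzyme.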

Potency, active:
O=C(CSc1nnnn1-c1ccc(O)cc1)N1N=C(c2ccc3ccccc3c2)CC1c1ccccc1 (stereo not given) 1.41 µM
COc1cc(C2C(C#N)=C(C)NC3=C2C(=O)CC(C)(C)C3)ccc1O (stereo not given) 12.6 µM
Cc1c(CCOC(=O)CC23CC4CC(CC(C)(C4)C2)C3)sc[n+]1Cc1ccc([N+](=O)[O-])cc1 10 µM
Cc1ccc(C(C[N+](=O)[O-])c2c(C)cc3ccccn23)cc1 (stereo not given) 25.1 µM
O=C(/C=C/Sc1ncn[nH]1)c1ccc(Cl)cc1 7.08 µM
CCN(CC)CCN1C(=O)C(=O)/C(=C(/O)c2ccc(OC)c(OC)c2)C1c1ccccn1 (stereo not given) 22.4 µM
COc1ccc(OC)c(Nc2nc(-c3ccc(O)c(O)c3)cs2)c1 28.2 µM
Cc1ccc(-c2nc(-c3cccnc3)sc2CC(=O)Nc2ccc(C)c(Cl)c2)cc1 15.8 µM
CSc1n[nH]c(=S)n1N 31.6 µM
COc1c(O)cc2oc(-c3ccc(O)c(O)c3)cc(=O)c2c1O 10 µM
NC(=O)c1ccc(NC(=O)COC(=O)c2c3c(nc4ccccc24)/C(=C\c2ccc4c(c2)OCO4)CCC3)cc1 3.16 µM
CCOC(=O)N1CCN(C(c2cccnc2)c2ccc3cccnc3c2O)CC1 (stereo not given) 14.1 µM
O=c1cc(-c2ccc(O)c(O)c2)oc2cccc(O)c12 20 µM
ON=C1/C(=N\O)CC2(C/C1=N/O)OCCO2 7.08 µM
Nc1nonc1-n1nnc(C(=O)N/N=C/c2cc(Br)ccc2O)c1CSC1=NCCS1 20 µM
CCNC(=O)c1c(O)c2cccc3c2n(c1=O)CC3 3.16 µM
O=[N+]([O-])c1cc(Cl)cc(/C=N/NC(=S)Nc2cc(S(=O)(=O)N3CCOCC3)ccc2Cl)c1O 8.91 µM
NC(=O)C1=C[C@@H](c2csc3ccccc23)C[C@@H](OCc2ccc(CO)cc2)O1 22.4 µM
CCOc1cccc(/C=N/N2C(=O)CSC2=S)c1O 31.6 µM
Cc1ccc(/C=N/NC(=O)C2=NNC(c3ccccc3)(c3ccccc3)C2)c(O)c1 10 µM
CSc1c(SCc2ccccc2)cnn(Cc2ccccc2)c1=O 12.6 µM
O=C(Nc1cc(N2CCOCC2)ncn1)NC1(C(F)(F)F)Oc2ccc(Cl)cc2O1 (stereo not given) 14.1 µM

Activity change, negative = inhibition, inactive:
COc1ccccc1P(=O)(c1ccccc1)c1ccccc1NC(C)=O (stereo not given) 3.73%
CCOC(=O)c1c(CC(C)C)csc1/N=C/C1=C(O)CCCC1=O -4.66%
c1ccc(CSc2nnc(-c3ccco3)n2Cc2ccccc2)cc1 -1.27%
O=C(CCCl)Nc1ccc(S(=O)(=O)NCc2ccco2)cc1 -9.18%
COc1ccc(N(C(=O)c2cccnc2)S(=O)(=O)c2ccc3c(c2)n(C)c(=O)n3C)cc1 -1.75%
Cc1cc(N2CCN(c3ccc(F)cc3)CC2)n2ncnc2n1 4.37%
Cc1nc(C(=O)N2CCCC(C(=O)c3ccc(Cl)cc3)C2)cs1 (stereo not given) 10.1%
CC1(OC(=O)C2CCCC2)C(=O)C=C2C=C(c3ccc(C#N)cc3)OC=C2C1=O (stereo not given) -0.534%
CC1=NCCN1S(=O)(=O)c1cccc([N+](=O)[O-])c1 -1.96%
Cn1c(C(=O)O)ccc1S(=O)(=O)N(Cc1ccccc1)Cc1ccccc1 2.7%
COc1ccc(CCNS(=O)(=O)c2cccc3cccnc23)cc1OC 8.86%
CCCN(CCc1ccccc1)C1CCc2c(O)cccc2C1 (stereo not given) 1.38%
O=C1CSC(=S)N1/N=C/c1ccc(O)c([N+](=O)[O-])c1 -16.3%
COc1ccc(C2CC(c3ccccc3)=NN2C(=O)CSc2nccc(=O)[nH]2)cc1 (stereo not given) 3.32%
NC(=O)COc1ccc2c3c(c(=O)oc2c1)CCCCC3 3.79%
CCOC(=O)N1CCN(C(=O)c2cn(C)c3ccc(S(=O)(=O)N4CCCC4)cc3c2=O)CC1 -0.344%
O=C(Cc1ccccc1)Nc1c(Cl)ccc2nsnc12 9.63%
Cn1c(=O)c2c(-c3cccc(Br)c3)c(C#N)c(N)nc2n(C)c1=O 2.47%
CN(C)S(=O)(=O)c1cccc(C(=O)Nc2cccnc2)c1 -1.43%
Oc1[nH]c2ccc(Br)cc2c1N=Nc1nn[nH]n1 -5.01%
CCN(CC(=O)NCCc1ccccc1)S(=O)(=O)c1ccccc1 -0.682%
Oc1c(C(c2ccccn2)N2CCOCC2)ccc2cccnc12 (stereo not given) -10.2%
O=C(N/N=C/c1ccc([N+](=O)[O-])o1)c1cccc(S(=O)(=O)N2CCOCC2)c1 -14.5%
COc1ccc(-c2csc(Nc3ccccn3)n2)cc1 1.24%
OCC1(Cc2ccccc2C(F)(F)F)CCN(Cc2ccncc2)CC1 -22.4%
CCc1cccc2c(=O)c(C(=O)NCCCOC)c[nH]c12 -11.7%
O=c1ccnc(Nc2ccc(Cl)cc2)[nH]1 3.06%
CCOC(=O)c1c(C)[nH]c(=S)c(C#N)c1-c1ccccc1 -6.99%
O=C(Nc1ccc(N2CCN(C(=O)c3ccccc3)CC2)c(Cl)c1)c1ncn[nH]1 -12.6%
CC(C)(C)NC(=O)NCc1ccco1 0.475%
C=CCNC(=O)CSc1nc2scc(-c3ccco3)c2c(=O)n1CC=C -26.5%
COc1ccc(-c2csc(Nc3ccc(O)cc3)n2)cc1 -1.49%
Nc1cccc(S(=O)(=O)Nc2ccc(SC(F)F)cc2)c1 0.195%
Cc1[nH]n(C)c(=O)c1N=Nc1ccc(S(C)(=O)=O)cc1 -23.4%
Cc1ccc(S(=O)(=O)N(C)C)cc1NC(=O)c1n[nH]c(=O)c2ccccc12 -0.703%
O/N=C1\CC2(Cc3nonc31)OCCO2 0.0097%
Cc1ccc(SCc2c(C(=O)N/N=C/C3CC=CCC3)nnn2-c2nonc2N)cc1 (stereo not given) 6.28%
CCCCCCCCCCCCC(NC(C)=O)(C(=O)OCC)C(=O)OCC -21.7%
C=CCc1ccc(OCC(O)CN2CCN(Cc3ccccc3)CC2)c(OC)c1 (stereo not given) -5.88%
O=C(C[n+]1ccc2c(c1)nnn2-c1ccccc1)c1ccc(Cl)cc1 9.12%
CN(C)C(=S)Nc1ccc(Br)cc1Cl 9.36%
COCCCNC(=S)N(Cc1ccccc1)Cc1ccc(F)cc1 -4.9%
NC(=O)C1(C(N)=O)OC1c1ccc(Cl)cc1Cl (stereo not given) 0.802%
COc1ccc(C(C[N+](=O)[O-])n2nc(C)cc2C)cc1 (stereo not given) -17.4%
Cc1cccc(N2C(=O)CC(SC(N)=Nc3ccccc3)C2=O)c1 (stereo not given) 7.82%
COC(=O)c1cc(C(=O)CSc2nc(C)cc(C)n2)ccc1O -28.2%
CN(C)c1cc(-c2ccc(F)cc2)oc(=O)c1Cl 1.02%
CCCn1nc(C(=O)N2CCCc3ccccc32)c2ccccc2c1=O 2.86%
COc1ccccc1C(=O)CSc1cccc[n+]1[O-] -5.39%
O=C(Nc1cn(-c2ccccc2)nc1-c1ccccc1)c1ccccc1 302%
COc1cccc(/C=N/Nc2cc(C)nc(-c3ccccc3O)n2)c1O -19.7%
O=C1CC(N2CCN(c3ccc(F)cc3)CC2)C(=O)N1c1ccccc1 (stereo not given) -0.114%
Cc1noc(C)c1-c1nc(CSc2ccc(Cl)cc2)no1 -5.99%
COCCn1c(SCC(=O)Nc2cc(OC)ccc2OC)nc2c(c1=O)SC(C)C2 (stereo not given) -1.2%
Cc1ccccc1Nc1nnc(C)c(=O)[nH]1 2.79%
Cn1c(CO)cnc1SCc1ccccc1 -1.07%
CCC1=C(C(=O)OC)C(c2cc(OC)ccc2OC)C(C#N)=C(N)O1 (stereo not given) -0.399%
Cc1cc(C)n(CC(C)NCc2c(C(=O)N3CCOCC3)nc3c(C)cccn23)n1 (stereo not given) -4.89%
CCC/C(C)=N\Nc1nc2c(c(=O)n(C)c(=O)n2C)n1C -5.67%
CN1CCN(C2=NCCO2)CC1 11.8%
O=C(CCCCCNC(=O)c1ccccc1)N/N=C/c1ccccc1 -2.53%
O=C(NC(=O)N1CCSCC1)c1c(Cl)cccc1Cl -0.9%
S=c1nc2ccccc2c2nc(-c3cccnc3)[nH]n12 -7.81%
Fc1ccc(N2CCN(Cc3cnc(Oc4ccc(Br)cc4)s3)CC2)cc1 -5.18%
CC(C)(C)OC(=O)NCCCCCC(=O)N/N=C/c1coc2ccccc2c1=O 2.67%
CN(CC(O)COc1ccc(S(=O)(=O)N2CCOCC2)cc1Cl)C1CCCCC1 (stereo not given) 12.2%
O=C(Nc1ccc(S(=O)(=O)Nc2nccs2)cc1)c1cccc(S(=O)(=O)N2CCOCC2)c1 -2.79%
Oc1ccc2ccccc2c1C=Nc1ccccc1 -5.63%
COc1ccc2c(c1)O[C@@H](c1ccc3c(c1)OCO3)[C@H](OC(=O)NCCc1ccc(OC)c(OC)c1)C2=O 3.27%
O=C(CSc1nnnn1-c1ccc(O)cc1)c1ccc(F)cc1 -21.2%
Cc1ccccc1OCC(O)CN1CCN(c2ccccn2)CC1 (stereo not given) -7.16%
O=C(CCN1CCCCC1)N=Nc1c(O)[nH]c2ccccc12 4.17%
Cc1csc(NC(=O)NC2(C(F)(F)F)Oc3ccccc3O2)n1 9.22%
COCc1c(C(=O)N/N=C/C2CC=CCC2)nnn1-c1nonc1N (stereo not given) 28.1%
O=C(Nc1n[nH]c(C(F)(F)F)n1)c1cccs1 5.52%
Brc1ccc(CSc2ccc(-c3ccco3)nn2)cc1 -6.02%
COCc1ccc(C(=O)N2CCc3c([nH]c4ccccc34)C2c2ccccn2)s1 (stereo not given) 1.42%
Cc1ccnc(SCC(N)=O)n1 0.789%
CCOC(=O)C1CCN(CCC(=O)Nc2cccc(C)c2)CC1 7.65%
CC(=O)c1c(C)[nH]c(=S)c(C#N)c1-c1ccc(F)cc1 -4.15%
Nc1ccc(N=Nc2ccccc2Cl)c(N)n1 -0.968%
CCN(CC)c1ccc(/C=N/Nc2nc(C)cc(C)n2)c(O)c1 -10.7%
Cc1nnsc1C(=O)N/N=C/c1ccccc1Cl 2.37%
O=C(O)CCCCCCCCCC[n+]1ccccc1 -3.66%
COc1ccc(C(=O)C2CCCN(C(=O)c3cnsn3)C2)c(C)c1 (stereo not given) 1.42%
Cc1cccc(C)c1NC(=S)N(Cc1cccnc1)Cc1ccccc1Cl 2.9%
CCC(C)c1ccc(O)c(/C=N/O)c1 (stereo not given) -5.09%
CC(C)CCNC(=O)C1CCC(CNc2c(N3CCC(C)CC3)c(=O)c2=O)CC1 (stereo not given) 1.04%
